Inconclusive results are not listed. Values without a mark were called inactive. The source made the active and inactive calls. Calls come from the whole dose curve; as a rule, active = well fitted activation curve with a large enough effect in the signal ratio in the repeat runs, with a control signal flat (not every such curve was filed as active); inconclusive = weak or mixed curves, or effect the other way; inactive = no such curve, though single readings can be large or run the other way; the % refers to the signal ratio.
% is set by controls: 0 for no effect and ±100 for the full control effect.

This assay deals with Androgen receptor (Homo sapiens) (UniProt P10275). In words: qHTS assay to identify small molecule agonists of the androgen receptor (AR) signaling pathway (AID 743036). The conditions noted are these: HEK293 AR-UAS-bla GripTite, beta-lactamase FRET ratio, 16 h; series mostly up to 62.4 µM; activation: at the top concentration. The source says: U.S. Tox21 Program National Center for Advancing Translational Sciences [NCATS] NIH Chemical Genomics Center [NCGC] U.S. Environmental Protection Agency [EPA] National Institutes of Environmental Health Sciences [NIEHS] National Toxicology Program [NTP] U.S. Food and Drug Administration [FDA] Tox21 Assay Overview: Androgen receptor (AR), a nuclear hormone receptor, plays a critical role in AR-dependent prostate cancer and other androgen related diseases. Endocrine disrupting chemicals (EDCs) and their interactions with steroid hormone receptors like AR may cause disruption of normal endocrine function as well as interfere with metabolic homeostasis, reproduction, developmental and behavioral functions. To identify the compounds that activate AR signaling, GeneBLAzer AR-UAS-bla-GripTite cell line (Invitrogen, Carlsbad, CA, USA) containing a beta-lactamase reporter gene under the control of an Upstream Activator Sequence (UAS) stably integrated into HEK293 cells was used to screen the Tox21 10K compound library.
Androgen receptor (Homo sapiens), sequence (P10275 whole entry, looked up): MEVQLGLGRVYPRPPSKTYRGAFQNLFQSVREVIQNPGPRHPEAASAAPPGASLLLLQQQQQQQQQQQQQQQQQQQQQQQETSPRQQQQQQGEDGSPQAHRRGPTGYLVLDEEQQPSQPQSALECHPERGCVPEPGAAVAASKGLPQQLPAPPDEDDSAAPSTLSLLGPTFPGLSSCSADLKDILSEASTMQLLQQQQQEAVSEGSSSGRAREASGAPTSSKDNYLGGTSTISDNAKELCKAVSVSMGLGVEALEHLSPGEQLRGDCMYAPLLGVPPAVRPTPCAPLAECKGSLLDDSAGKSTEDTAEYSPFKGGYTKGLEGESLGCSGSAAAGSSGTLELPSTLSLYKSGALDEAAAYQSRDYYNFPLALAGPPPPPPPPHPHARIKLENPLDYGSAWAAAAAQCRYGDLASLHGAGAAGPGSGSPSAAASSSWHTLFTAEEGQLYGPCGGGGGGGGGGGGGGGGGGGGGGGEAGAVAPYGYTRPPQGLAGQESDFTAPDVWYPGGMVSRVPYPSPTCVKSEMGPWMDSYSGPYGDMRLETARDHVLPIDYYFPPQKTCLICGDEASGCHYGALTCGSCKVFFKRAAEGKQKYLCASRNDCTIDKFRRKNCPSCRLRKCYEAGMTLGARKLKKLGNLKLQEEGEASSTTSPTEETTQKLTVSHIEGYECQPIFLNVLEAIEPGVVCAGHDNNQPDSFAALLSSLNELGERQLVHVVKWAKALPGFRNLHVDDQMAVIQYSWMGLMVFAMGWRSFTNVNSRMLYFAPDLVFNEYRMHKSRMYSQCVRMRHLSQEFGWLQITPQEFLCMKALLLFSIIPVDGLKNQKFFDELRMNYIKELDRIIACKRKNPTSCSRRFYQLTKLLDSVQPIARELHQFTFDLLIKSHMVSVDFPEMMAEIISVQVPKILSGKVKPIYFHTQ
Tox21 Assay Protocol Summary: AR-bla cells were dispensed at 2,000 cells/6 uL/well of assay medium into black wall/clear-bottom 1536-well plates using a Multidrop Combi (ThermoFisher Scientific, Waltham, MA) dispenser. After the assay plates were incubated at 37C and 5% CO2 for 4 h, 23 nL of compounds dissolved in DMSO, positive controls or DMSO only was transferred to the assay plate by a Pintool station (Kalypsys, San Diego, CA). The plates were incubated at 37C and 5% CO2 for 16 h. Then 1 uL of LiveBLAzerTM B/G FRET substrate was added using a Bioraptr Flying Reagent Dispenser (FRD) workstation (Beckman Coulter, Indianapolis, IN, USA). The plates were incubated at room temperature for 2 h, and fluorescence intensity was measured by an Envision plate reader (PerkinElmer, Shelton, CT).
Background: Quantitative high-throughput screening tests each substance at several concentrations.
Turning to `Cn1cnc2c(F)c(Nc3ccc(Br)cc3Cl)c(C(=O)NOCCO)cc21`, the “activation” value is -5.78%. Regarding `COC(=O)C(C)O` (stereo not given), the “activation” value was 5.36% [at 79.1 µM]. Consider `Cc1cc(S(=O)(=O)O)c(N)cc1Cl`, for which the “activation” value is -0.0401% [at 79.1 µM]. For `Cc1ccsc1C(=CCCN1CCC[C@@H](C(=O)O)C1)c1sccc1C`, the “activation” value was 0.886%. With `OC[C@H]1O[C@@H](O[C@H]2[C@H](O)[C@@H](O)[C@H](O)O[C@@H]2CO)[C@H](O)[C@@H](O)[C@H]1O`, the “activation” value is -4.3%.

In the case of `C[C@@H](N)C(=O)O`, the “activation” value was 2.74%.

Consider `CN1CCN(C2=Nc3cc(F)ccc3Cc3ccccc32)CC1`, for which the “activation” value was -3.92%. On the same count and under the same terms, the result for `CC1(O)CSC(C)(O)CS1` (stereo not given) reads 9.11%; that for `NCCCN1CCN(CCCN)CC1`, 16.3%; that for `Cc1c(C(=O)NCCO)[n+](=O)c2ccccc2n1[O-]`, -8.87%. Still for that read-out and setting: next, `Nc1cccc(S(=O)(=O)O)c1`: 8.72%. Regarding `CC(C)CCCCCCc1ccc(OCCOCCO)cc1`, the “activation” value was 6.07% [at 79.1 µM]. With `N#Cc1ccc(C(c2ccc(C#N)cc2)n2cncn2)cc1`, the result was inactive. With `Cc1nc(-c2ccccn2)ncc1C(=O)Nn1cc(C)c2cc(F)ccc21`, the “activation” value is -0.0968%. Consider `CC(C)(C)c1cccc(O)c1`, for which the “activation” value was -4.92%. Take `OCCN(CCO)c1ccccc1`: the “activation” value was 6.41%. Consider `CCC(=O)c1ccc2c(c1)N(CCCN(C)C)c1ccccc1S2`, for which the “activation” value is 5.13%. On to `O=C1CCN(c2ccccc2)N1`, for which the “activation” value is -4.91% [at 79.1 µM].

For `CC(=O)OC(C)OC(C)=O`, the “activation” value was 7.06% [at 79.1 µM]. As for `CN(C)Cc1ccccc1`, the result was inactive.

Take `CC1=C2[C@H](/C=C(\C)C(=O)O)CC[C@@H](C)[C@H]2CC1`: the “activation” value is -19.6% [at 79.1 µM]. On to `CC(C)c1ccccc1`, for which the “activation” value was -0.759% [at 79.1 µM]. For `COC(C)CCO` (stereo not given), the “activation” value is -2.76%.

Turning to `CCCCCOc1ccc(C2SC(=O)NC2=O)cc1OCC` (stereo not given), the “activation” value was -10.5%. Same read-out and setting: the result for `Cc1ncc(CO)c(CN)c1O` reads 0.231%.

For the origin of these results see PubChem BioAssay (Tox21).
